Assay [1] can be described thus: P. berghei load reduction in hepatocytes – cell-based, HepG2, luciferase luminescence, HepG2 viability, primary screen (AID 624349; in the data active = parasite load remaining mostly below about 12%, no sharp cut-off; inactive = mostly above about 10%;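 note: 100% = mean of DMSO negative control wells on the same plate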). The conditions noted are these: P. berghei liver stage in HepG2, luciferase luminescence, concentration not given here; parasite load remaining: stronger effect = lower value; viability: measured here: HepG2 viability without parasites.
The nature of assay [2]: viability loss with induced miR-34 in A549 – imaging, A549 dox-inducible miR-34, nuclei and caspase counts, primary screen (AID 1347080;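 active = compounds whose cell count with miR-34 switched on is under 0.7 times the count with it off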). The conditions noted are these: A549 miR-34 inducible, Hoechst nuclei count, 48 h.
Assay [3] in a line: galactose survival enhancers in mitochondrial complex I cybrids – cell-based, galactose medium, ATP luminescence, primary screen (AID 1645843;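 active = z-score of at least 1.8 in each of two replicates, scored against plate mean and spread of sample wells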;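 note: positive z means more ATP and so rescue of galactose-driven cybrid death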). As to conditions: complex I mutant cybrid cells, 72 h, stronger effect = higher value.
Another assay relates to F380Y. Kind of assay: BK channel mutant inhibitors and activators – cell-based, U2OS BacMam, thallium flux, beta subunits, selectivity assay, profiling panel (AID 1259406).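 Note: initial slope of Thallos dye fluorescence rise after thallium is added; log ratio against the mean of 0.3% DMSO vehicle wells on the same plate.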 As to conditions: U2OS BacMam BK variants, at 30 µM.
A further assay has as its system F380Y/beta1. The assay is described as above. As to conditions: U2OS BacMam BK variants, at 30 µM.
The subject of another assay is F380Y/beta2Delta. The description is as above. The conditions noted are these: U2OS BacMam BK variants, at 30 µM.
The next assay deals with F380Y/beta4. The assay is described as above. The conditions noted are these: U2OS BacMam BK variants, at 30 µM.
The target of assay [4] is Calcium-activated potassium channel subunit alpha-1 (Homo sapiens) + Leucine-rich repeat-containing protein 26 (Homo sapiens) (UniProt Q12791+Q2I0M4). Described as above. The conditions noted are these: U2OS BacMam BK variants, F380Y/Slo1WT/gamma1, at 30 µM.
Sequence of Calcium-activated potassium channel subunit alpha-1 (Homo sapiens) + Leucine-rich repeat-containing protein 26 (Homo sapiens) (Q2I0M4 whole entry, looked up, one chain of several): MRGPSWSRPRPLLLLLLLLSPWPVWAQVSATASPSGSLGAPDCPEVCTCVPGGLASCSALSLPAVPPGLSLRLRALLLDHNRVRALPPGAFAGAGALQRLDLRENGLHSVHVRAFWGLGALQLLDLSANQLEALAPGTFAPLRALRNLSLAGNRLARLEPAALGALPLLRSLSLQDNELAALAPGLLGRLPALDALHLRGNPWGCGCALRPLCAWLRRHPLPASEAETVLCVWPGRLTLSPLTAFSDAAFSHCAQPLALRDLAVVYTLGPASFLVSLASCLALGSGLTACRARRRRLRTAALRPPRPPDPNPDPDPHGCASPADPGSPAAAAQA
Another assay concerns R275C. Described as above. The conditions noted are these: U2OS BacMam BK variants, at 30 µM.
For the next assay, the system named is R275C/beta1. The assay is described as above. As to conditions: U2OS BacMam BK variants, at 30 µM.
For another assay, the system named is R275C/beta2Delta. The assay is described as above. As to conditions: U2OS BacMam BK variants, at 30 µM.
The next assay deals with R275C/beta4. Described as above. The conditions noted are these: U2OS BacMam BK variants, at 30 µM.
A further assay deals with R275C/Slo1WT/beta2. The description is as above. The conditions noted are these: U2OS BacMam BK variants, at 30 µM.
The nature of assay [5]: signal quenchers or enhancers, Cy5 substrate/SSB – biochemical, NIH Clinical Collection, E. coli SSB, artefact control for HCV NS3 helicase inhibitor project (AID 743268; call rule not given here). As to conditions: Cy5-oligo bound E. coli SSB, fluorescence interference.
The test system of assay [6] is Hepatitis C virus NS3 helicase. Kind of assay: blockers of NS3h binding to DNA – biochemical, fluorescence polarization, NIH Clinical Collection, primary screen (AID 743270; call rule not given here). As to conditions: NS3 helicase binding to Cy5-dT15 DNA, stronger effect = higher value, concentration not given here.
The target in assay [7] is Single-stranded DNA-binding protein (Escherichia coli (strain K12)) (UniProt P0AGE0). Kind of assay: SSB-ssDNA binding inhibitors – biochemical, fluorescence polarization, NIH Clinical Collection, counter-screen for HCV NS3 helicase inhibitor project (AID 743271; in the data active = inhibition above about 28%). The conditions noted are these: E. coli SSB-DNA binding, stronger effect = higher value, concentration not given here.
Assay [8] can be described thus: compounds distorting NS3 helicase fluorescence signal – biochemical, NIH Clinical Collection, artefact control for HCV NS3 helicase inhibitor project (AID 743272; call rule not given here;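 note: HCV NS3 helicase with a Cy5 labelled single stranded DNA probe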). As to conditions: fluorescence interference counterscreen, HCV NS3 helicase assay; stronger effect = lower value.
The test system of assay [9] is Neuropilin-2 / VEGF-C interaction (human). Kind of assay: small molecules blocking Neuropilin-2/VEGF-C interaction – biochemical, microplate binding format, z-score (AID 743281; call rule not given here). The conditions noted are these: microplate NRP2/VEGF-C binding assay; stronger effect = lower value.
The nature of assay [10]: modulation of C. elegans fzo-1 (AID 1259413; call rule not given here;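 note: fzo-1 mutant C. elegans worms in liquid wells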). The conditions noted are these: C. elegans fzo-1 modulator screen, mean read-out; stronger effect = higher value.
Assay [11] is described as follows: MELAS cybrid and Rieske KO viability enhancers – cell-based, MELAS cybrids, Rieske KO mouse fibroblasts, CellTiter-Glo, primary screen (AID 1508586;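 active = mean z-score across replicates of 1.96 or higher in either the MELAS or the Rieske mutant cell line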;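 note: z relative to plate mean and SD of compound and empty wells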). The conditions noted are these: low glucose.
Setting [12] is: stronger effect = lower value, cell number ratio, induced over uninduced.
Where [13] appears, read: measured here: relative caspase fold change +Dox/-Dox.
Where [14] appears, read: measured here: total cells with miR-34 induction, stronger effect = lower value.
Where [15] appears, read: measured here: total cells without miR-34 induction.
The mark [16] stands for this setting: MELAS cybrid survival, CellTiter-Glo 48 h, stronger effect = higher value.
[17] abbreviates: Rieske KO mouse fibroblast survival, CellTiter-Glo 72 h.

Active and inactive are the calls of the source.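 Rule for the calls, unless noted: active = thallium flux through the channel raised or lowered by more than 3 SD from vehicle-only wells, actives on both sides; inactive = the rest.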

Here are results for seven molecules from PubChem BioAssay.

On to `CCCCCN=C(N)NN=Cc1c[nH]c2ccc(OC)cc12`, for which, in assay [1], the parasite load remaining is 0.065% (inactive). This molecule also gave a viability in assay [1] of 3.78%. Further, the fold change was 1.42 (inactive) in assay [2] (setting [12]) and 1.01 in assay [2] (setting [13]). In addition, the cell count in assay [2] (setting [14]) was determined as 18.5; in assay [2] (setting [15]), 13. Further, the z-score in [3] is -1.88 (inactive). The log fold change Tl+ flux was 0.707 (active) in the assay with F380Y; 0.869 (active) with F380Y/beta1; 0.585 (active) in the assay with F380Y/beta2Delta; 0.841 (active) in the assay on F380Y/beta4; 0.468 (active) in assay [4]; 0.229 (active) in the assay on R275C. Moreover, the log fold change Tl+ flux in the assay on R275C/beta1 was 0.839 (active); with R275C/beta2Delta, -0.0142 (inactive); in the assay on R275C/beta4, 0.743 (active); in the assay with R275C/Slo1WT/beta2 it was 0.7 (active).

Turning to `CC(=O)CCCCn1cnc2c1c(=O)n(C)c(=O)n2C`, in assay [1], the parasite load remaining was 108% (inactive). In [1], this molecule showed a viability of 91.8%. In addition, the fluorescence ratio in assay [5] was 1.04 (inactive); in assay [8], 0.95 (inactive). Besides, the values for the inhibition in assay [6] and in assay [7] were -0.4% (inactive) and -0.1% (inactive), respectively. The z-score is -1.78 (inactive) in [9] and 0.63 (inactive) in assay [3]. Besides, the mean signal in [10] was 257 (inactive). Also, the values for the fold change in assay [2] (setting [12]) and in assay [2] (setting [13]) were 0.919 (inactive) and 1.72, respectively. Moreover, the cell count in assay [2] (setting [14]) worked out at 9610; in [2] (setting [15]) it was 10500. Further, the log fold change Tl+ flux in the assay on F380Y is -0.0664 (inactive); in the assay on F380Y/beta1, -0.015 (inactive); in the assay with F380Y/beta2Delta, -0.0429 (inactive); in the assay on F380Y/beta4 it was -0.0419 (inactive); in [4], 0.0418 (inactive); in the assay on R275C it was -0.00612 (inactive). Further, the log fold change Tl+ flux in the assay on R275C/beta1 was -0.0249 (inactive); in the assay on R275C/beta2Delta it was 0.0157 (inactive); with R275C/beta4, -0.0496 (inactive); with R275C/Slo1WT/beta2, -0.0588 (inactive).

For `COc1cc(/C=C/c2ccc(O)cc2)cc(OC)c1`, in assay [1], the parasite load remaining was 117% (inactive). The molecule also registered a viability in assay [1] of 70.6%. Besides, the fluorescence ratio in [5] is 0.96 (inactive); in assay [8] it was 0.99 (inactive). For the same molecule, the inhibition was 5.94% (inactive) in [6] and 9.14% (inactive) in assay [7]. In addition, in [9], the z-score is -1.34 (inactive). Moreover, in assay [10], the mean signal is 227 (inactive). The log fold change Tl+ flux in the assay with F380Y was -1.03 (active); in the assay on F380Y/beta1, -0.986 (active); in the assay on F380Y/beta2Delta it was -1.01 (active); in the assay on F380Y/beta4, -0.813 (active); in [4], -0.744 (active); with R275C it was -0.927 (active). Moreover, the log fold change Tl+ flux in the assay with R275C/beta1 was -0.11 (active); in the assay on R275C/beta2Delta it was -0.000996 (inactive); in the assay on R275C/beta4 it was 0.05 (inactive); in the assay on R275C/Slo1WT/beta2, -0.108 (active).

On to `CO[C@H]1/C=C/O[C@@]2(C)Oc3c(C)c(O)c4c(O)c(c5c(c4c3C2=O)NC2(CCN(CC(C)C)CC2)N=5)=NC(=O)/C(C)=C\C=C\[C@H](C)[C@H](O)[C@@H](C)[C@@H](O)[C@@H](C)[C@H](OC(C)=O)[C@@H]1C`, for which the parasite load remaining in assay [1] was 23.3% (inactive). The viability in [1] is 92.9%. The fold change in assay [2] (setting [12]) is 1.03 (inactive); in assay [2] (setting [13]), 1.58. Besides, the cell count in assay [2] (setting [14]) amounted to 8520; in [2] (setting [15]), 8270. Further, the z-score is 1.35 (inactive) in [11] (setting [16]), 1.35 in assay [11] (setting [17]) and -1.49 (inactive) in assay [3]. Further, the log fold change Tl+ flux in the assay on F380Y was 0.0411 (inactive); in the assay on F380Y/beta1 it was -0.0629 (inactive); with F380Y/beta2Delta it was -0.104 (active); with F380Y/beta4 it was -0.0899 (inactive); in assay [4], -0.055 (inactive); in the assay with R275C, -0.198 (active). Further, the log fold change Tl+ flux was 0.128 (active) in the assay on R275C/beta1, -0.107 (active) in the assay on R275C/beta2Delta, 0.00982 (inactive) in the assay on R275C/beta4 and -0.0228 (inactive) in the assay with R275C/Slo1WT/beta2.

Consider `c1ccc(-c2ccccn2)nc1`, for which the fold change in assay [2] (setting [12]) is 0.97 (inactive); in [2] (setting [13]), 1.38. Further, the cell count in assay [2] (setting [14]) was determined as 9830; in assay [2] (setting [15]), 10100. In addition, in assay [3], the z-score was 0.54 (inactive). In addition, the log fold change Tl+ flux is -0.0156 (inactive) with F380Y; -0.0247 (inactive) in the assay with F380Y/beta1; 0.0286 (inactive) in the assay with F380Y/beta2Delta; 0.0375 (inactive) in the assay with F380Y/beta4; 0.0137 (inactive) in assay [4]; 0.0175 (inactive) with R275C. Besides, the log fold change Tl+ flux in the assay on R275C/beta1 was -0.0449 (inactive); with R275C/beta2Delta it was 0.0381 (inactive); in the assay on R275C/beta4 it was -0.011 (inactive); in the assay with R275C/Slo1WT/beta2 it was 0.000803 (inactive).

`O=C(OC1C[C@@H]2CC3C[C@H](C1)N2CC3=O)c1c[nH]c2ccccc12` (stereo not given in full): the parasite load remaining in assay [1] is 52.7% (inactive). The viability in assay [1] is 72.3%. Further, the results for the fluorescence ratio in assay [5] and in assay [8] were 1.02 (inactive) and 1 (inactive), respectively. The inhibition was -2.84% (inactive) in [6] and -2.76% (inactive) in assay [7]. Also, the z-score in assay [9] was -0.0143 (inactive); in assay [11] (setting [16]) it was 0.403 (inactive); in assay [11] (setting [17]), -0.707. Also, the mean signal in assay [10] was 222 (inactive). In addition, the log fold change Tl+ flux with F380Y was 0.0495 (inactive); in the assay on F380Y/beta1, 0.0612 (inactive); in the assay on F380Y/beta2Delta, 0.0379 (inactive); in the assay with F380Y/beta4, 0.00589 (inactive); in assay [4], -0.004 (inactive); with R275C, -0.0531 (inactive). Besides, the log fold change Tl+ flux in the assay on R275C/beta1 is 0.0632 (inactive); in the assay with R275C/beta2Delta, 0.00308 (inactive); in the assay on R275C/beta4 it was 0.022 (inactive); in the assay with R275C/Slo1WT/beta2 it was 0.011 (inactive).

With `OC[C@H]1O[C@@H](n2cnc3c(NC4CCCC4)nc(Cl)nc32)[C@@H](O)C1O` (stereo not given in full), in [1], the parasite load remaining is 65.4% (inactive). Also, in assay [1], the viability is 67.2%. The figures for the fluorescence ratio in assay [5] and in [8] were 0.94 (inactive) and 0.97 (inactive), respectively. The inhibition in [6] was -2.84% (inactive); in assay [7], -1.97% (inactive). Also, in assay [9], the z-score was -0.619 (inactive). The mean signal in assay [10] is 256 (inactive).
